From PubChem BioAssay AID623970 (The Scripps Research Institute Molecular Screening Center, 2012)
A number with no mark means an inactive call. The source made the active and inactive calls. No stated cut-off is given here; in the data, active means IC50 below about 90 µM; inactive means the rest.

Experiment: DNA binding via SYBR dye displacement, late-stage follow-up, artefact control for HCV NS3 helicase inhibitor project, biochemical, fluorescence (AID 623970)

Q: Which IC50 does the source give for `Cc1ccc2nc(-c3ccc4nc(-c5ccc(NC(=O)c6ccc7ncoc7c6)cc5)sc4c3)sc2c1S(=O)(=O)O` here?
A: 46 µM (active)

Q: With `Cc1ccc2nc(-c3ccc4nc(-c5ccc(NC(=O)c6ccc(C(C)(C)C)cc6)cc5)sc4c3)sc2c1S(=O)(=O)O` as the compound, how does the IC50 read?
A: 16 µM (active)

Q: Which IC50 does the source give for `Cc1ccc2nc(-c3ccc4nc(-c5ccc(NC(=O)c6ccc(Br)cc6)cc5)sc4c3)sc2c1S(=O)(=O)O` here?
A: 30 µM (active)

Q: Which IC50 does the source give for `COc1ccc(S(=O)(=O)Nc2ccc(-c3nc4ccc(-c5nc6ccc(C)c(S(=O)(=O)O)c6s5)cc4s3)cc2)cc1` here?
A: 42 µM (active)

Q: With `Cc1ccc2nc(-c3ccc(NC(=O)c4ccc(NS(=O)(=O)c5ccccc5)cc4)cc3)sc2c1S(=O)(=O)O` as the compound, how does the IC50 read?
A: > 100 µM

Q: With `Cc1ccc2nc(-c3ccc(NC(=O)c4ccc(C(F)(F)F)cc4)cc3)sc2c1S(=O)(=O)O` as the compound, how does the IC50 read?
A: > 100 µM

Q: Which IC50 does the source give for `Cc1ccc2nc(-c3ccc(NC(=O)c4ccc(NC(=O)Nc5ccccc5)cc4)cc3)sc2c1S(=O)(=O)O` here?
A: > 100 µM

Q: Which IC50 does the source give for `Cc1ccc2nc(-c3ccc4nc(-c5ccc(NC(=O)c6ccc(Cl)c(Cl)c6)cc5)sc4c3)sc2c1S(=O)(=O)O` here?
A: 30 µM (active)

Q: With `Cc1ccc2nc(-c3ccc4nc(-c5ccc(NC(=O)c6ccc(CNC(=O)OCC7c8ccccc8-c8ccccc87)cc6)cc5)sc4c3)sc2c1S(=O)(=O)O` as the compound, how does the IC50 read?
A: 56 µM (active)

Q: For `Cc1ccc2c(sc(-c3ccc4c(c3)sc(-c3ccc5c(c3)sc(-c3ccc(N(C)C)cc3)[n+]5C)[n+]4C)[n+]2C)c1S(=O)(=O)O` (tested in a mixture with another compound), which IC50 is on record?
A: 61 µM (active)

Q: For `Cc1ccc2nc(-c3ccc4nc(-c5ccc(NC(=O)Nc6ccccc6)cc5)sc4c3)sc2c1S(=O)(=O)O`, which IC50 is on record?
A: > 100 µM

Q: With `Cc1ccc2nc(-c3ccc4nc(-c5ccc(NC(=O)c6ccc(Cl)cc6)cc5)sc4c3)sc2c1S(=O)(=O)O` as the compound, how does the IC50 read?
A: 31 µM (active)

Q: With `Cc1ccc2nc(-c3ccc4nc(-c5ccc(NC(=O)c6ccc(F)cc6)cc5)sc4c3)sc2c1S(=O)(=O)O` as the compound, how does the IC50 read?
A: > 100 µM

Q: For `Cc1ccc2nc(-c3ccc(NC(=O)c4ccc(NC(=O)c5ccc(C(F)(F)F)cc5)cc4)cc3)sc2c1S(=O)(=O)O`, which IC50 is on record?
A: > 100 µM

Q: Which IC50 does the source give for `Cc1ccc2nc(-c3ccc4nc(-c5ccc6nc(-c7ccc8nc(-c9ccc(N)cc9)sc8c7)sc6c5)sc4c3)sc2c1S(=O)(=O)O` here?
A: 14 µM (active)

Q: Which IC50 does the source give for `Cc1ccc2nc(-c3ccc4nc(-c5ccc(NC(=O)c6cc(F)ccc6C(F)(F)F)cc5)sc4c3)sc2c1S(=O)(=O)O` here?
A: > 100 µM

Q: Which IC50 does the source give for `Cc1ccc2nc(-c3ccc4nc(-c5ccc6nc(-c7ccc(N)cc7)sc6c5)sc4c3)sc2c1S(=O)(=O)O` (tested in a mixture with another compound) here?
A: 43 µM (active)

Q: Which IC50 does the source give for `Cc1ccc2nc(-c3ccc4nc(-c5ccc(NC(=O)Nc6ccc(C(F)(F)F)cc6)cc5)sc4c3)sc2c1S(=O)(=O)O` here?
A: 18 µM (active)

Q: Which IC50 does the source give for `Cc1ccc2nc(-c3ccc4nc(-c5ccc(NC(=O)c6ccc(C(F)(F)F)cc6)cc5)sc4c3)sc2c1S(=O)(=O)O` here?
A: 29 µM (active)

Q: For `Cc1ccc2nc(-c3ccc4nc(-c5ccc(NC(=O)c6ccc(N)cc6)cc5)sc4c3)sc2c1S(=O)(=O)O`, which IC50 is on record?
A: 55 µM (active)

Q: Which IC50 does the source give for `Cc1ccc2nc(-c3ccc4nc(-c5ccc(NC(=O)Nc6ccc(F)cc6)cc5)sc4c3)sc2c1S(=O)(=O)O` here?
A: 74 µM (active)

Q: With `NS(=O)(=O)c1ccc2nc(NC(=O)c3ccc4ncsc4c3)sc2c1` as the compound, how does the IC50 read?
A: > 100 µM

Q: Which IC50 does the source give for `Cc1ccc2nc(-c3ccc4nc(-c5ccc(NC(=O)c6cc(F)cc(C(F)(F)F)c6)cc5)sc4c3)sc2c1S(=O)(=O)O` here?
A: > 100 µM

Q: Which IC50 does the source give for `Cc1ccc2nc(-c3ccc4nc(-c5ccc(NC(=O)c6ccccc6C(F)(F)F)cc5)sc4c3)sc2c1S(=O)(=O)O` here?
A: > 100 µM

Q: With `Cc1ccc2nc(-c3ccc4nc(-c5ccc(N(C)C(=O)c6ccc7ccccc7c6)cc5)sc4c3)sc2c1S(=O)(=O)O` as the compound, how does the IC50 read?
A: > 100 µM

Q: Which IC50 does the source give for `Cc1ccc2nc(-c3ccc4nc(-c5ccc(NC(=O)c6cccc(Cl)c6)cc5)sc4c3)sc2c1S(=O)(=O)O` here?
A: > 100 µM

Q: With `Cc1ccc2nc(-c3ccc4nc(-c5ccc(NC(=O)c6cccc(C(F)(F)F)c6)cc5)sc4c3)sc2c1S(=O)(=O)O` as the compound, how does the IC50 read?
A: > 100 µM

Q: For `Cc1ccc2nc(-c3ccc4nc(-c5ccc(NC(=O)c6c(F)cccc6C(F)(F)F)cc5)sc4c3)sc2c1S(=O)(=O)O`, which IC50 is on record?
A: 64 µM (active)

Q: Which IC50 does the source give for `Cc1ccc(NC(=O)Nc2ccc(-c3nc4ccc(-c5nc6ccc(C)c(S(=O)(=O)O)c6s5)cc4s3)cc2)cc1` here?
A: 18 µM (active)

Q: For `Cc1ccc2nc(-c3ccc4nc(-c5ccc(NC(=O)c6cccc7ccccc67)cc5)sc4c3)sc2c1S(=O)(=O)O`, which IC50 is on record?
A: 30 µM (active)

Q: Which IC50 does the source give for `COc1cccc2c(=O)c3cc(Cl)cc(C(=O)Nc4cc(Cl)ccn4)c3[nH]c12` here?
A: > 100 µM

Q: With `Cc1ccc2nc(-c3ccc(NC(=O)c4ccc(N)cc4)cc3)sc2c1S(=O)(=O)O` as the compound, how does the IC50 read?
A: > 100 µM

Q: With `Cc1ccc2nc(-c3ccc(NC(=O)c4ccc(NC(=S)Nc5ccccc5)cc4)cc3)sc2c1S(=O)(=O)O` as the compound, how does the IC50 read?
A: > 100 µM

Q: For `Cc1ccc2nc(-c3ccc4nc(-c5ccc(NC(=O)c6ccc7nc(-c8ccc(N)cc8)sc7c6)cc5)sc4c3)sc2c1S(=O)(=O)O`, which IC50 is on record?
A: 68 µM (active)
